# Assay results reported in PubChem BioAssay (EPA / NIEHS).
# Calls of active or inactive are those of the source. How the source made its calls: active means hit-call score of the fitted dose curve at least 0.9, where 1 is the maximum; inactive means score below 0.9.
# Assays:
# [1] = ATG_GLI_CIS: Attagene CIS-FACTORIAL HepG2 Assay for human Zinc Finger Protein GLI1 (AID 2282945); conditions: HepG2, Attagene cis-factorial reporter mRNA, GLI element; actives raise or lower the signal
# Method in brief: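 HepG2 cells transiently transfected with cis-promoter multiplexed reporter units report endogenous transcription factor activity. After 24 h chemical exposure, reporter mRNA was quantified by RT-PCR, 6-FAM labelling, HpaI digestion and capillary electrophoresis, with bidirectional fitting against DMSO.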
# [2] = molecular target: Bile acid receptor (Homo sapiens) (UniProt Q96RI1); test: ATG_IR1_CIS: Attagene CIS-FACTORIAL HepG2 Assay for human Nuclear Receptor Subfamily 1 Group H Member 4 (NR1H4), IR1 submotif (AID 2282946); conditions: IR1 reporter transcription, actives raise or lower the signal
# Chain of Bile acid receptor (Homo sapiens) (Q96RI1 whole entry, looked up): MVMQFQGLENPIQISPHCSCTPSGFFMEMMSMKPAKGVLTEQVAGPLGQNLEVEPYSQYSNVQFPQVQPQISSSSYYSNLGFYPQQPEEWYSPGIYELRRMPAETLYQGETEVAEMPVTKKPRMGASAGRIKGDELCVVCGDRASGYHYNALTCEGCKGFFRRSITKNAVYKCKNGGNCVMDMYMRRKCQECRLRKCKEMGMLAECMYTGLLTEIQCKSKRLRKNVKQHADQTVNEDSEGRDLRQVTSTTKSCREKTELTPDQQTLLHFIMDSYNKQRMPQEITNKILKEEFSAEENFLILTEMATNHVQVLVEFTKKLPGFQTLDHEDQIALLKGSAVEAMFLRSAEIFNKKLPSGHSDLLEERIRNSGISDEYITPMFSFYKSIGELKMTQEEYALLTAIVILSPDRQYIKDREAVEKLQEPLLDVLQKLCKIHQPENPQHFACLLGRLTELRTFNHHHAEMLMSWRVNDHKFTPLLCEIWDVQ
# Method in brief: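 Transient MRTU transfection, HepG2; 24 h dosing; RNA → RT-PCR → 6-FAM primer extension → HpaI digest → capillary electrophoresis fluorescence. Gain/loss of signal fitted relative to DMSO.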
# [3] = ATG_GRE_CIS: Attagene CIS-FACTORIAL HepG2 Assay for human Glucocorticoid Response Elements (GRE) (AID 2282947); conditions: HepG2 GRE cis-reporter, Attagene multiplex mRNA; actives raise or lower the signal
# Method in brief: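 Following 24 h chemical exposure of transiently transfected HepG2 cells, total RNA was reverse-transcribed and reporter cDNA amplified, fluorescently labelled and sized by capillary electrophoresis. Signal gain or loss was fitted relative to DMSO vehicle.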
# [4] = ATG_ISRE_CIS: Attagene CIS-FACTORIAL HepG2 Assay for human Interferon Regulatory Factor 1 (IRF1) binding to an Interferon-Stimulated Response Element (ISRE) (AID 2282948); conditions: HepG2 ISRE cis-reporter (Attagene), mRNA transcription readout; actives raise or lower the signal
# Method in brief: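 Cell-based cis-reporter assay; HepG2; 24 h exposure; reporter mRNA by RT-PCR plus capillary electrophoresis fluorescence; activity in either direction scored relative to DMSO.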
# [5] = ATG_M_32_CIS: Attagene CIS-FACTORIAL HepG2 Assay for M32 Transcription Factor (Internal Marker) (AID 2282949); conditions: HepG2 Attagene cis-factorial M32 reporter, mRNA; actives raise or lower the signal;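 further: background control marker of the multiplexed CIS panel rather than a real target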
# Method in brief: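 Fluorescent capillary electrophoresis peaks of HpaI-digested, FAM-labelled RT-PCR reporter products give the signal. Source: transiently transfected human liver HepG2 cells, 24 h after chemical dosing; bidirectional fitting against DMSO.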
# [6] = ATG_M_06_CIS: Attagene CIS-FACTORIAL HepG2 Assay for M06 Transcription Factor (Internal Marker) (AID 2282950); conditions: HepG2 Attagene CIS-FACTORIAL M06 internal marker reporter; actives raise or lower the signal
# Method in brief: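 Steps: transfect HepG2 with multiplexed cis-element reporter constructs; dose chemical 24 h; extract RNA with DNase treatment; reverse-transcribe, PCR-amplify, 6-FAM label, HpaI digest; separate fragments by capillary electrophoresis. Activity fitted both directions versus DMSO.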
# [7] = molecular target: Hypoxia-inducible factor 1-alpha (Homo sapiens) (UniProt Q16665); test: ATG_HIF1a_CIS: Attagene CIS-FACTORIAL HepG2 Assay for human Hypoxia Inducible Factor 1 (HIF1A) (AID 2282951); conditions: HepG2 Attagene cis-factorial HIF1a reporter transcription; actives raise or lower the signal
# Chain of Hypoxia-inducible factor 1-alpha (Homo sapiens) (Q16665 whole entry, looked up): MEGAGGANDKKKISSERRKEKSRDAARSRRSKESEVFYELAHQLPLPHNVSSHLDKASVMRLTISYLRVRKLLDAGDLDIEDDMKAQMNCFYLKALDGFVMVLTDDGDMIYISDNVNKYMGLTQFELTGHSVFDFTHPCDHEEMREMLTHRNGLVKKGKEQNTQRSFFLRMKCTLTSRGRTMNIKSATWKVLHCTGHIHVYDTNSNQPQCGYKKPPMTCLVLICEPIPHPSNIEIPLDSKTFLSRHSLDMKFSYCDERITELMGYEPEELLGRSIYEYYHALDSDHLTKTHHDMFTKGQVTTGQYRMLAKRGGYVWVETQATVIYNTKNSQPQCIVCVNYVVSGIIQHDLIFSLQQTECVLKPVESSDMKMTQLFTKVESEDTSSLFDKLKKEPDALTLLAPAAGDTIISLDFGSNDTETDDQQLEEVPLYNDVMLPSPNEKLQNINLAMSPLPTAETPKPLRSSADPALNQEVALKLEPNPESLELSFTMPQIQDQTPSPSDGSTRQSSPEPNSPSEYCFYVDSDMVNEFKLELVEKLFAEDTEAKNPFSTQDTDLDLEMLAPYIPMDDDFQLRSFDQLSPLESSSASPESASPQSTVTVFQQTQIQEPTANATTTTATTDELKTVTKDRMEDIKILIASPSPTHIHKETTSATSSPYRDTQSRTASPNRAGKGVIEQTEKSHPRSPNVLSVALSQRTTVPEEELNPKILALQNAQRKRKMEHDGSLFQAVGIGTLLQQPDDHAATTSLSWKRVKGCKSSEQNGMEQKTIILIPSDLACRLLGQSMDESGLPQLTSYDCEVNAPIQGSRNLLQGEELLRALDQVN
# Method in brief: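 HepG2, transient cis-reporter library, 24 h dosing. RNA → RT (oligo dT) → PCR → 6-FAM primer extension → HpaI → CE. Bidirectional curve fit vs DMSO.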
# [8] = molecular target: Hepatocyte nuclear factor 6 (Homo sapiens) (UniProt Q9UBC0); test: ATG_HNF6_CIS: Attagene CIS-FACTORIAL HepG2 Assay for human Hepatocyte Nuclear Factor 6 (HNF6) (AID 2282952); conditions: HepG2 Attagene cis-factorial HNF6 reporter transcription; actives raise or lower the signal
# Chain of Hepatocyte nuclear factor 6 (Homo sapiens) (Q9UBC0 whole entry, looked up): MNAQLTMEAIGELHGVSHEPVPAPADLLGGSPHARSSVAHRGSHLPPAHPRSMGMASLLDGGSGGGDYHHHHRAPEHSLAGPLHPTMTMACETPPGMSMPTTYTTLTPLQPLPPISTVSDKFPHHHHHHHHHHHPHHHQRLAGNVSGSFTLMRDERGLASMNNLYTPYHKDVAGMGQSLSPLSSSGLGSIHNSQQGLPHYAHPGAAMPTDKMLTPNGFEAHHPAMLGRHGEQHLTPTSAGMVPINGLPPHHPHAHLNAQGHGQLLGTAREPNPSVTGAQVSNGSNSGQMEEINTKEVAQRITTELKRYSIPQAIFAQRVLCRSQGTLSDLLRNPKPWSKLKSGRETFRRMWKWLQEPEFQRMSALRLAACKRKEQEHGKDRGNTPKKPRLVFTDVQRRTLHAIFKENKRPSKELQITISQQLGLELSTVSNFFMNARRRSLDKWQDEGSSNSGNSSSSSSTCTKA
# Method in brief: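 Cells are HepG2 carrying transiently transfected cis-promoter reporter units. Treatment lasts 24 h, after which reporter transcripts are reverse-transcribed, amplified, FAM-labelled and sized by capillary electrophoresis. DMSO serves as baseline.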
# [9] = molecular target: Heat shock factor protein 1 (Homo sapiens) (UniProt Q00613); test: ATG_HSE_CIS: Attagene CIS-FACTORIAL HepG2 Assay for human Heat Shock Transcription Factor 1 (HSE) (AID 2282953); conditions: HepG2 HSE cis-reporter, Attagene RNA transcription; actives raise or lower the signal
# Chain of Heat shock factor protein 1 (Homo sapiens) (Q00613 whole entry, looked up, the tested form may be a part): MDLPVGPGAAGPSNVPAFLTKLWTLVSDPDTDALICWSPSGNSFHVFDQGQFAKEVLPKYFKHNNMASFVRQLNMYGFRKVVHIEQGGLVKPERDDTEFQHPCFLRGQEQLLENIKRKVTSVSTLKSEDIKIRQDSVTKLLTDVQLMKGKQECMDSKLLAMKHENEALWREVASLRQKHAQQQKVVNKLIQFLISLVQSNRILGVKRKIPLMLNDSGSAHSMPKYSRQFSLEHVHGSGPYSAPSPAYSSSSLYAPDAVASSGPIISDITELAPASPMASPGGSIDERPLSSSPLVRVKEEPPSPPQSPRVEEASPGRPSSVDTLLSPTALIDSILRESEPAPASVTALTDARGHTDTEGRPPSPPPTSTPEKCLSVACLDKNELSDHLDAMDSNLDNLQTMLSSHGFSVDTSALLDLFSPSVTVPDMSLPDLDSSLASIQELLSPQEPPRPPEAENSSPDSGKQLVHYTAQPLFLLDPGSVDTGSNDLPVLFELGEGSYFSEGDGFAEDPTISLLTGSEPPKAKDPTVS
# Method in brief: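 Cells were transfected with cis-element-driven reporter constructs, dosed for 24 h, then total RNA was reverse-transcribed and reporter cDNA amplified, FAM-labelled and digested with HpaI. Fragments were resolved by capillary electrophoresis; gain or loss was fitted against DMSO.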
# [10] = ATG_MRE_CIS: Attagene CIS-FACTORIAL HepG2 Assay for human Metal Responsive Element (MRE) (AID 2282954); conditions: HepG2 MRE cis-reporter transcription, Attagene multiplex; actives raise or lower the signal
# Method in brief: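 Step one: transfect HepG2 with cis-regulated reporter units. Step two: dose 24 h. Step three: isolate RNA, RT-PCR, 6-FAM label, HpaI digest, capillary electrophoresis. Fit bidirectionally to DMSO.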
# [11] = ATG_PBREM_CIS: Attagene CIS-FACTORIAL HepG2 Assay for human Phenobarbital-responsive Enhancer Module (PBREM) (AID 2282955); conditions: HepG2 PBREM cis-reporter, Attagene multiplexed transcription; actives raise or lower the signal
# Method in brief: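 HepG2, transient MRTU transfection, 24 h dosing; RNA → oligo(dT) RT → PCR → 6-FAM extension → HpaI → CE. Bidirectional fit vs DMSO.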
# [12] = molecular target: Paired box protein Pax-6 (Homo sapiens) (UniProt P26367); test: ATG_Pax6_CIS: Attagene CIS-FACTORIAL HepG2 Assay for human Paired Box 6 (PAX6) (AID 2282956); conditions: HepG2 CIS-FACTORIAL PAX6 reporter transcription, RNA readout; actives raise or lower the signal
# Chain of Paired box protein Pax-6 (Homo sapiens) (P26367 whole entry, looked up): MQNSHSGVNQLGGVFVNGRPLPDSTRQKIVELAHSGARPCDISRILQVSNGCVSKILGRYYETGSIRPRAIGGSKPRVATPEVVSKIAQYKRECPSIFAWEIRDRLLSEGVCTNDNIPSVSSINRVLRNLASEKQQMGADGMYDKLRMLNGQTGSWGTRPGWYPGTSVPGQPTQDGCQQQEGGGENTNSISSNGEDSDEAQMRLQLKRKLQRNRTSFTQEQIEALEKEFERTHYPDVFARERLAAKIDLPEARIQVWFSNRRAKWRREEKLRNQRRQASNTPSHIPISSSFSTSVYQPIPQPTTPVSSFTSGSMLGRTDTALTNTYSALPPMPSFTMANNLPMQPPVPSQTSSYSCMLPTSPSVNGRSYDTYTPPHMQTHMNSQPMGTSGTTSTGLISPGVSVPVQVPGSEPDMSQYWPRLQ
# Method in brief: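 Multiplexed cis-reporter HepG2 system; 24 h treatment; reporter mRNA read by RT-PCR/CE fluorescence; bidirectional fit vs DMSO.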
# [13] = ATG_PXRE_CIS: Attagene CIS-FACTORIAL HepG2 Assay for human Pregnane X Receptor Element (PXRE) (AID 2282957); conditions: HepG2 Attagene CIS-FACTORIAL PXRE reporter, mRNA; actives raise or lower the signal
# Method in brief: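 Multiplexed cis-reporter assay in transiently transfected human HepG2 cells; 24 h chemical exposure. Reporter transcripts quantified by RT-PCR with fluorescent labeling and capillary electrophoresis.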
# [14] = ATG_PPRE_CIS: Attagene CIS-FACTORIAL HepG2 Assay for human Peroxisome Proliferator-activated Response Element (PPRE) (AID 2282958); conditions: HepG2 PPRE cis-element reporter, Attagene transcription factor profiling; actives raise or lower the signal
# Method in brief: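 Transcript-level reporter induction in transfected HepG2 cells after 24 h chemical exposure, quantified by fluorescence from RT-PCR products separated by capillary electrophoresis.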
# [15] = ATG_RORE_CIS: Attagene CIS-FACTORIAL HepG2 Assay for human RAR-related Orphan Receptor Element (RORE) (AID 2282959); conditions: HepG2 Attagene cis-factorial RORE reporter, mRNA; actives raise or lower the signal
# Method in brief: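 Multiplexed reporter assay measuring mRNA induction from a cis promoter element in transiently transfected HepG2 cells after 24 h treatment. Detection via RT-PCR and capillary electrophoresis fluorescence; DMSO serves as baseline.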
# [16] = ATG_Sox_CIS: Attagene CIS-FACTORIAL HepG2 Assay for human SRY-box transcription factor (SOX) (AID 2282960); conditions: HepG2 Attagene cis-factorial SOX reporter, mRNA; actives raise or lower the signal
# Method in brief: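 Cells were transfected with reporter constructs under cis-regulatory promoters, then exposed to chemicals for 24 h. Reporter transcripts were quantified by fluorescence after RT-PCR and capillary electrophoresis; activity was fitted in both directions against DMSO.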
# [17] = molecular target: Transcription factor Sp1 (Homo sapiens) (UniProt P08047); test: ATG_Sp1_CIS: Attagene CIS-FACTORIAL HepG2 Assay for human Specificity Protein 1 (Sp1) (AID 2282961); conditions: HepG2 Sp1 cis-reporter transcription, actives raise or lower the signal
# Chain of Transcription factor Sp1 (Homo sapiens) (P08047 whole entry, looked up): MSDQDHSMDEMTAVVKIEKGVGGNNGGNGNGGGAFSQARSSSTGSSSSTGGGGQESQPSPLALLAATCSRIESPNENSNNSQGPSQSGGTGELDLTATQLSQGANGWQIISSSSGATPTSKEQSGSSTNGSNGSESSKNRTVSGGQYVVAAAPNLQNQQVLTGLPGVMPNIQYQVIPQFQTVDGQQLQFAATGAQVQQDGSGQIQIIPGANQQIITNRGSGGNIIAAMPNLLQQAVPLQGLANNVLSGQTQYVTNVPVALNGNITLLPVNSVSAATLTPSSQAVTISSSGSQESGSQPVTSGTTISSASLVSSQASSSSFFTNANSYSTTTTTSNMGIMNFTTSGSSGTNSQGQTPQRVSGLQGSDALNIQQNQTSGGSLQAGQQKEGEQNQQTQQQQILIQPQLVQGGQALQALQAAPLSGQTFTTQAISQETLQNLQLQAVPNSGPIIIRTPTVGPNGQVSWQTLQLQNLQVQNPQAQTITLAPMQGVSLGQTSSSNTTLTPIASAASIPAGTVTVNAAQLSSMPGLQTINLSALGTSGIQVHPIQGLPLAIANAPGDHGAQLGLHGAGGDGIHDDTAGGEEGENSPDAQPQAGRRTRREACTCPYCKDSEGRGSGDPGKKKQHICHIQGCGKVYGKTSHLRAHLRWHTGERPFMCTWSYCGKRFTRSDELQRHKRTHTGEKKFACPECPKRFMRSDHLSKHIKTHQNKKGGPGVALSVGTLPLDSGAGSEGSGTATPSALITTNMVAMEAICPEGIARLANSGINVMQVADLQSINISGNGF
# Method in brief: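 Measures mRNA induction of an Sp1-linked reporter in HepG2 cells 24 h post-dosing. Multiplexed reporters read by RT-PCR and capillary electrophoresis; DMSO serves as negative control and baseline.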
# [18] = ATG_SREBP_CIS: Attagene CIS-FACTORIAL HepG2 Assay for human Sterol Regulatory Element Binding (SREBP) (AID 2282962); conditions: HepG2 Attagene cis-factorial SREBP reporter, mRNA; actives raise or lower the signal
# Method in brief: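 mRNA induction of transfected cis-promoter reporters in HepG2 cells, 24 h post-dose. Detection: RT-PCR with 6-FAM-labelled products, HpaI digest, capillary electrophoresis. DMSO served as negative control and baseline.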
# [19] = molecular target: Signal transducer and activator of transcription 3 (Homo sapiens) (UniProt P40763); test: ATG_STAT3_CIS: Attagene CIS-FACTORIAL HepG2 Assay for human Signal Transducer and Activator of Transcription 3 (STAT3) (AID 2282963); conditions: HepG2, Attagene cis-factorial STAT3 reporter transcription; actives raise or lower the signal
# Chain of Signal transducer and activator of transcription 3 (Homo sapiens) (P40763 whole entry, looked up): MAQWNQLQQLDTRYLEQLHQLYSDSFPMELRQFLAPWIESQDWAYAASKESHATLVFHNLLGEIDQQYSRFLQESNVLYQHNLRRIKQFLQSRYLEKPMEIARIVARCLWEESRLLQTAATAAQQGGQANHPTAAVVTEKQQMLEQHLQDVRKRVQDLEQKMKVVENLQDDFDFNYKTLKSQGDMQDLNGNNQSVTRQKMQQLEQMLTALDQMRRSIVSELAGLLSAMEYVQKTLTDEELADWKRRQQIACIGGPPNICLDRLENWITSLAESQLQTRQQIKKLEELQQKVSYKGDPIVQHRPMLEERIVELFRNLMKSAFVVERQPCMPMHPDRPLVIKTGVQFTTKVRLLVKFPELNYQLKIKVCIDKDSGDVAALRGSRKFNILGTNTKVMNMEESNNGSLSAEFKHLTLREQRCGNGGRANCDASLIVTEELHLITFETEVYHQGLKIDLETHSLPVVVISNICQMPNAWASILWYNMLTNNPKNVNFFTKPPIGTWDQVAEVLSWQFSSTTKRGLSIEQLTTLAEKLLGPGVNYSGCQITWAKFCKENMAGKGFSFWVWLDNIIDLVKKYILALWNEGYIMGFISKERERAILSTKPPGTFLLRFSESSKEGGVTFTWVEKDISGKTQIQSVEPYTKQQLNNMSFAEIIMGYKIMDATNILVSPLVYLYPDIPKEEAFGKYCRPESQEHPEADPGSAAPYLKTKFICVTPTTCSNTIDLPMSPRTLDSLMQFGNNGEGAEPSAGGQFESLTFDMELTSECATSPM
# Method in brief: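 Transcript-level reporter assay. HepG2 transient MRTU transfection, 24 h exposure, fluorescence detection after RT-PCR and CE; DMSO baseline.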
# [20] = ATG_TA_CIS: Attagene CIS-FACTORIAL HepG2 Assay for human TA Basal Promoter (AID 2282964); conditions: HepG2 Attagene CIS-factorial TA basal promoter reporter; actives raise or lower the signal
# Method in brief: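 Steps: transfect HepG2 with MRTUs; dose 24 h; isolate RNA, DNase-treat, reverse-transcribe; PCR and FAM-label reporter cDNA; digest with HpaI 2h at 37 C; run capillary electrophoresis. Activity fitted both directions against DMSO.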
smiles,measurement,setting,value
CCOC(=O)c1ccccc1N,outcome,[1],inactive
same,outcome,[2],inactive
same,outcome,[3],inactive
same,outcome,[4],inactive
same,outcome,[5],inactive
same,outcome,[6],inactive
same,outcome,[7],inactive
same,outcome,[8],inactive
same,outcome,[9],inactive
same,outcome,[10],inactive
same,outcome,[11],inactive
same,outcome,[12],inactive
same,AC50,[13],39.6 µM (active)
same,outcome,[14],inactive
same,outcome,[15],inactive
same,outcome,[16],inactive
same,outcome,[17],inactive
same,outcome,[18],inactive
same,outcome,[19],inactive
same,outcome,[20],inactive
FC(F)(F)C(F)(C(F)(F)F)C(F)(F)C(F)(F)CC1CO1 (stereo not drawn),outcome,[1],inactive
same,outcome,[2],inactive
same,outcome,[3],inactive
same,outcome,[4],inactive
same,outcome,[5],inactive
same,outcome,[6],inactive
same,outcome,[7],inactive
same,outcome,[8],inactive
same,outcome,[9],inactive
same,outcome,[10],inactive
same,outcome,[11],inactive
same,outcome,[12],inactive
same,outcome,[13],inactive
same,outcome,[14],inactive
same,outcome,[15],inactive
same,outcome,[16],inactive
same,outcome,[17],inactive
same,outcome,[18],inactive
same,outcome,[19],inactive
same,outcome,[20],inactive
C=C(C)C(=O)OCC1CO1 (stereo not drawn),outcome,[1],inactive
same,outcome,[2],inactive
same,outcome,[3],inactive
same,outcome,[4],inactive
same,outcome,[5],inactive
same,outcome,[6],inactive
same,outcome,[7],inactive
same,outcome,[8],inactive
same,outcome,[9],inactive
same,outcome,[10],inactive
same,outcome,[11],inactive
same,outcome,[12],inactive
same,outcome,[13],inactive
same,outcome,[14],inactive
same,outcome,[15],inactive
same,outcome,[16],inactive
same,outcome,[17],inactive
same,outcome,[18],inactive
same,outcome,[19],inactive
same,outcome,[20],inactive
Cc1ccc(N)cc1N,outcome,[1],inactive
same,outcome,[2],inactive
same,outcome,[3],inactive
same,outcome,[4],inactive
same,outcome,[5],inactive
same,outcome,[6],inactive
same,outcome,[7],inactive
same,outcome,[8],inactive
same,outcome,[9],inactive
same,outcome,[10],inactive
same,outcome,[12],inactive
same,outcome,[13],inactive
same,outcome,[14],inactive
same,outcome,[15],inactive
same,outcome,[16],inactive
same,outcome,[17],inactive
same,outcome,[18],inactive
same,outcome,[19],inactive
same,outcome,[20],inactive
COP(=O)(O)OC,outcome,[1],inactive
same,outcome,[2],inactive
same,outcome,[3],inactive
same,outcome,[4],inactive
same,outcome,[5],inactive
same,outcome,[6],inactive
same,outcome,[7],inactive
same,outcome,[8],inactive
same,outcome,[9],inactive
same,outcome,[10],inactive
same,outcome,[12],inactive
same,AC50,[13],32.8 µM (active)
same,outcome,[14],inactive
same,outcome,[15],inactive
same,outcome,[16],inactive
same,outcome,[17],inactive
same,outcome,[18],inactive
same,outcome,[19],inactive
same,outcome,[20],inactive
CCOc1ccc(C(C)(C)COCc2cccc(Oc3ccccc3)c2)cc1,outcome,[1],inactive
same,outcome,[2],inactive
same,outcome,[3],inactive
same,outcome,[4],inactive
same,outcome,[5],inactive
same,outcome,[6],inactive
same,outcome,[7],inactive
same,outcome,[8],inactive
same,outcome,[9],inactive
same,outcome,[10],inactive
same,outcome,[11],inactive
same,outcome,[12],inactive
same,AC50,[13],1.93 µM (active)
same,outcome,[14],inactive
same,outcome,[15],inactive
same,outcome,[16],inactive
same,outcome,[17],inactive
same,outcome,[18],inactive
same,outcome,[19],inactive
same,outcome,[20],inactive
CCNc1nc(Cl)nc(NC(C)(C)C)n1,outcome,[1],inactive
same,outcome,[2],inactive
same,outcome,[3],inactive
same,outcome,[4],inactive
same,outcome,[5],inactive
same,outcome,[6],inactive
same,outcome,[7],inactive
same,outcome,[8],inactive
same,outcome,[9],inactive
same,outcome,[10],inactive
same,outcome,[11],inactive
same,outcome,[12],inactive
same,AC50,[13],6.16 µM (active)
same,outcome,[14],inactive
same,outcome,[15],inactive
same,outcome,[16],inactive
same,outcome,[17],inactive
same,outcome,[18],inactive
same,outcome,[19],inactive
same,outcome,[20],inactive
